# Assay outcomes as filed in PubChem BioAssay.
# miR-21 act: qHTS Assay for Modulators of miRNAs and/orActivators of miR-21. Potency, µM (doses to about 38.3 µM), actives largely listed as activators. HeLa miR-21 FLuc reporter, luciferase, 48 h. 340,000 tested, under 10 active;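 note: miR-21 action dims this reporter so a rising signal means less miR-21 action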
#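 HeLa cells endogenously expressing miR-21, stably carrying CMV-driven firefly luciferase with a downstream miR-21 binding site, 2000 cells/well. Titrations up to approximately 40 uM, 48 hours; luciferase luminescence read.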
# KDM4E inh: qHTS Assay for Inhibitors of Human Jumonji Domain Containing 2E (JMJD2E); Lysine-specific demethylase 4E (Homo sapiens), B2RXH2; JMJD2E catalytic domain, FDH-coupled NADH fluorescence (FDH is formaldehyde dehydrogenase); Potency, µM (series often up to 57.1 µM), most hits filed as inhibitors; 230,000 compounds, 1.6% hits; active = well fitted inhibition curve with a large enough effect, not every such curve was filed as active; inconclusive = small, poorly fitted or top-dose-only effect, or another doubt; inactive = no such curve, though single readings can be large or run the other way; note: nearly all actives have a fitted effect of over 50% in size
# Target sequence (B2RXH2 1-337 limits assumed): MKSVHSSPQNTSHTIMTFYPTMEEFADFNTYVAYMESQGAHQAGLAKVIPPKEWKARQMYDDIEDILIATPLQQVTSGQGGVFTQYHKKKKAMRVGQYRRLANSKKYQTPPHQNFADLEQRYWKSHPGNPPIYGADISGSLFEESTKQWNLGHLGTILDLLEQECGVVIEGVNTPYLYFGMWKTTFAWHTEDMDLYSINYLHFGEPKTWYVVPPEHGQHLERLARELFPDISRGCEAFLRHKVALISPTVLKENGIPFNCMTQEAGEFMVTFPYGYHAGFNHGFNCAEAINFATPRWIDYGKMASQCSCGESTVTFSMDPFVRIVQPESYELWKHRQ
# Lamin A splicing: qHTS Assay for Modulators of Lamin A Splicing | HeLa LMNA splicing GFP/RFP minigene ratio, 48 h | Potency, µM (top dose mostly 46.1 µM), usual class: inhibitors | 200,000 compounds, 0.01% hits; active = well fitted inhibition curve with a large enough effect in the signal ratio, with a control signal flat, not every such curve was filed as active; inconclusive = small, poorly fitted or top-dose-only effect, or effect the other way, or a change in a side signal; the % refers to the signal ratio
#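 Read-out is the ratio of GFP to DsRed2 object intensity, acquired by 488 nm laser-scanning cytometry on HeLa lamin A-EGFP minigene reporter cells. Compound incubation 48 hrs at 37 °C in Opti-MEM with 2% FBS; DMSO 0.5% final.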
# G9a inh: qHTS Assay for Inhibitors of Histone Lysine Methyltransferase G9a. Histone-lysine N-methyltransferase EHMT2 (Homo sapiens), Q96KQ7. G9a H3K9 monomethylation, AlphaScreen, 2 h. Potency, µM (series often up to 102 µM), most hits filed as inhibitors. 350,000 compounds, 8.8% hits; note: nearly all actives have a fitted effect of over 75% in size
# Target sequence (Q96KQ7 913-1193 limits assumed): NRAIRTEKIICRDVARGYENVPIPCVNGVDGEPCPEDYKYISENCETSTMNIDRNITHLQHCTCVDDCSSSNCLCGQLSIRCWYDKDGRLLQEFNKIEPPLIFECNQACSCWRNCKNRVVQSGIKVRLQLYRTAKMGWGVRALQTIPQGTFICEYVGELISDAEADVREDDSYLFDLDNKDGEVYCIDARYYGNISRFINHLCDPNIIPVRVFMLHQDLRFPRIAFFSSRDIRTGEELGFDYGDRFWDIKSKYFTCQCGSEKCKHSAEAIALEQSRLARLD
#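 Signal arises when biotinylated H3K9 peptide, once monomethylated, bridges streptavidin donor and antibody-captured acceptor beads. Enzyme at 20 nM was preincubated 15 min with test compounds; peptide 500 nM and SAM 20 uM then reacted for 2 h.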
# ALDH1A1 inh: qHTS Assay for Inhibitors of Aldehyde Dehydrogenase 1 (ALDH1A1); AID 1030, 2008; Potency, µM (top dose mostly 75.3 µM), most hits filed as inhibitors; Aldehyde dehydrogenase 1A1 (Homo sapiens), P00352; Purified ALDH1A1, NADH fluorescence, propionaldehyde substrate; 220,000 compounds, 7.3% hits; active = well fitted inhibition curve with a large enough effect, not every such curve was filed as active; inconclusive = small, poorly fitted or top-dose-only effect, or another doubt; inactive = no such curve, though single readings can be large or run the other way
# Sfp inh: qHTS Assay for Inhibitors of Bacillus subtilis Sfp phosphopantetheinyl transferase (PPTase) | 4'-phosphopantetheinyl transferase ffp (Bacillus subtilis), Q9F4F7 | Biochemical Sfp PPTase activity, qHTS | Potency, µM, actives largely listed as inhibitors | 310,000 compounds, 3.5% hits;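 note: the enzyme is Sfp with the accession as filed and its product quenches rhodamine fluorescence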
#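 Sfp 15 nM + cpd, 15 min RT; start w/ rhodamine-CoA 5 uM, BHQ-2-YbbR 12.5 uM (final); 50 mM Hepes pH 7.6, 10 mM MgCl2, 0.01% NP-40, 0.01% BSA; read 525/598 nm at 0 and 30 min.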
# Hits are given with their value; n = inactive; u = inconclusive; x = not tested or not shown; ! = not confirmed by another sample; [ ] = another dose, or the depositor's remark. Only some compounds are listed: those with a hit (about 13% of all), similar ones and a draw of the others. Unless noted, calls come from the whole dose curve; as a rule, active = well fitted curve in the direction sought with a large enough effect; inconclusive = small, poorly fitted or top-dose-only effect, or another doubt; inactive = no such curve, though single readings can be large; an effect the other way counts as inactive or inconclusive.
SMILES,miR-21 act,KDM4E inh,Lamin A splicing,G9a inh,ALDH1A1 inh,Sfp inh
COc1ccc(C(=O)O)cc1S(=O)(=O)Nc1ccccc1-c1ccccc1,n,x,x,u,x,n
COc1ccc(-c2ncc3ccccn23)cc1OC,n,u,n,14µM,u,u
C[C@@H](O)C1NC(=O)[C@H](CCCCN)NC(=O)c2cc([N+](=O)[O-])cc(I)c2NCCC[C@@H](C(N)=O)NC1=O (stereo not given in full),n,n,u,50.1µM,n,n
O=[N+]([O-])c1ccc(/C=N/n2cn[nH]c2=S)cc1,n,n,x,7.9µM,n,n
C=CCn1c(SCC(=O)c2ccc(CNC(C)=O)o2)nc2scc(C3CC3)c2c1=O,n,n,n,n[12.7 µM],u,44.7µM
Cc1ccc(N=Cc2ccc[nH]2)c(O)c1,n,u,n,u,u,n
Cc1csc(N/N=C/c2ccc([N+](=O)[O-])cc2)n1,n,x,x,n,x,n
CCc1ccc(S(=O)(=O)NC(=S)NC2CCCCC2)cc1,n,n,x,n,25µM,n
O=[N+]([O-])c1ccc(Sc2nnnn2-c2ccccc2)c(Cl)c1,u,n,u,50µM,3.5µM,n
Cc1ccc(C)c(OCCC(=O)N2CCN(S(=O)(=O)c3ccc([N+](=O)[O-])cc3)CC2)c1,x,x,x,n,x,x
Cc1cccc(NC(=O)C(c2ccccc2)N2Cc3ccccc3C2=O)c1C (stereo not given),n,x,n,n,x,x
COc1ccccc1N1CCN(C(=O)c2nn(-c3ccc(C)cc3)c(=O)n(C)c2=O)CC1,n,x,n,n,x,x
COc1cccc(/C=C2/C(=O)NN(c3ccc(C)c(C)c3)C2=O)c1,n,x,x,45µM,x,n
O=C(Cn1cc(C(=O)c2ccco2)c2ccccc21)NC1CC1,n,n,n,n,n,n
Cc1ccc(OC(=O)c2cccc([N+](=O)[O-])c2)c(-n2nc3ccccc3n2)c1,n,n,n,n,n,n
CC(C)Oc1ccc(C2c3c(oc4ccccc4c3=O)C(=O)N2CCCN2CCOCC2)cc1 (stereo not given),n,u,n,u,8.9µM,n
COC(=O)c1cc2oc3ccccc3c2n1CC(=O)Nc1ccc(OC)c(OC)c1,n,x,x,n,x,x
CC(=O)c1ccc(Sc2nnnn2-c2ccccc2)c([N+](=O)[O-])c1,n,n,u,u,16µM,n
COc1ccc(C(=O)Nc2nc3n(n2)C(c2ccccc2)C=C(c2ccccc2)N3)cc1 (stereo not given),n,x,u,25µM,x,x
CCN(CC)CCN(C(=O)Cn1nnc(-c2ccc(C)o2)n1)C(C(=O)NC(C)(C)C)c1cccs1 (stereo not given),n,n,n,u,n,n
COc1ccc(C(=O)N2CCN(c3nc(C4CC4)nc4sc(C)c(C)c34)CC2)cc1,n,x,x,40µM,x,u
O=C(CN1CCN(c2ccc(F)cc2)CC1)Nc1nccs1,n,x,x,n,x,n
CCOC(=O)C1CCCN(CC(=O)N2CCCc3c2c(=O)oc2ccc(OCc4ccccc4)cc32)C1 (stereo not given),n,x,x,22µM,x,x
COc1cc(/C=C2\C(=N)N3N=C(S(C)(=O)=O)SC3=NC2=O)ccc1OCCOc1ccccc1C,n,x,x,25µM,x,u
Cc1cc(NC(=O)c2cnccn2)no1,n,n,n,n,n,n
SMILES,miR-21 act,KDM4E inh,Lamin A splicing,G9a inh,ALDH1A1 inh,Sfp inh
CCCCC/C=C\C/C=C\CCCCCCCC(=O)O,x,n,u,n,18µM!,n
COc1cc(/C=C2\SC(=S)N(NC(=O)c3ccccc3OC)C2=O)ccc1O,n,x,x,16µM,x,n
COc1cc(/C=C/C(=O)c2ccc(NS(=O)(=O)c3ccc(C)cc3)cc2)ccc1OC(F)F,u,n,u,n,n,n
COCCNCc1ccccc1[N+](=O)[O-],x,x,x,n[2.33 µM],x,x
CCN(CC)S(=O)(=O)c1ccc(N2CCOCC2)c(NC(=O)Cc2ccccc2)c1,n,n,n,n,12.6µM,n
Cc1ccc(C2C(C(N)=S)=C(N)OC3=C2C(=O)CC(C)(C)C3)cc1 (stereo not given),n,n,n,u,14µM,3.5µM
Cc1ccc(-c2n[nH]c(=S)n2C)cc1,n,n,u,10µM,n,n
C=Cc1ccc(CSc2nc(-c3ccc(OC)cc3)nc3c2Cc2c(CO)cnc(C)c2O3)cc1,n,x,x,n,x,x
CCn1ccnc1CN(C)Cc1cn(-c2cc(C)ccc2C)nc1-c1ccccc1,n,u,x,50µM,28µM,u
COc1ccc(OC)c(C2=Nn3c(nnc3-c3ccco3)SC2)c1,n,n,n,u,n,50µM
COC(=O)c1ccccc1NCC(=O)c1ccc(OC)cc1,n,x,x,u,x,n
O=C(CCCN1C(=O)/C(=C\c2ccccc2)SC1=S)Nc1ccc(O)cc1,u,n,u,n,u,n
CC(C)(C)/C(O)=C/c1nc2cc(Cl)ccc2oc1=O,n,n,x,45µM,x,u
CCn1c(CNC(=O)Cc2ccc(OC)cc2)nnc1SCC(=O)c1ccc(Br)cc1,n,n,n,n,u,n
O=C(Oc1cc2oc(=O)cc(-c3ccccc3)c2cc1Cl)C1CCCCC1,n,u,u,n[12.7 µM],u,n
CCO/C=C1/C(=O)N(Cc2ccccc2)C(=O)c2ccccc21,n,u,n,14µM,u,n
COc1ccc(N2CCN(CCCNC(=O)Cn3c(-c4cccs4)cc4ccccc43)CC2)cc1,n,x,u,10µM,x,x
O=C1NC(=S)N/C1=C/c1ccc2c(c1)OCO2,n,x,x,n,x,n
FC(F)(F)c1cnc(-n2cc[nH]c2=S)c(Cl)c1,n,n,n,32µM,n,n
O=C(O)CCCN1C(=O)/C(=C\c2ccccc2OCc2ccccc2)SC1=S,n,x,x,40µM,x,n
O=C(CC(Sc1ccc(Br)cc1)C(=O)O)c1ccc(Br)cc1 (stereo not given),n,x,x,25µM,x,35µM
CCOc1ccccc1CNC(=O)c1ccc(NC(=O)C2=C(C)OCCS2)cc1,n,x,x,32µM,x,n
Cc1cc(OCC(=O)OCC(=O)NCC2CCCO2)ccc1Cl (stereo not given),x,x,x,n[2.33 µM],x,x
Cc1c(-c2csc(N)n2)cnn1C,n,n,x,u,n,n
O=C(COC(=O)C1CCN(S(=O)(=O)c2cccc3cccnc23)CC1)c1ccc([N+](=O)[O-])cc1,n,n,n,n[12.7 µM],6.3µM,n
Cc1coc2c1c(C)cc1oc(=O)c(CC(=O)NCCCCCC(=O)O)c(C)c12,n,x,x,n,x,n
CCOc1ccc(CNC(=O)c2ccc3nc(C(C)C)oc3c2)cc1,n,x,n,n,x,x
